In PubChem BioAssay (NCATS):
Unmarked numbers belong to inactive results. Records with an inconclusive call do not appear. A call without a number means that no potency is given here. The source made the active and inactive calls. The call rests on the fitted dose curve; in most records, active means well fitted curve in the direction sought with a large enough effect; inconclusive means small, poorly fitted or top-dose-only effect, or another doubt; inactive means no such curve, though single readings can be large; an effect the other way counts as inactive or inconclusive. Where a SMILES comes first, the peptide text is derived from it. [ ]: non-standard residue; d: D form. ξ: configuration not given here. ξLac(3-iPr) = CC(C)CC(O)C(=O)O; NMeV = CN[CH](C(=O)O)C(C)C; βAla = NCCC(=O)O

Legend:
[1] = molecular target: Phospholipid hydroperoxide glutathione peroxidase GPX4 (Homo sapiens) (UniProt P36969); experiment: Primary qHTS Assay for Inhibitors of Recombinant Selenoprotein Glutathione Peroxidase 4 (GPX4) (AID 1845192); further: nearly all actives have a fitted effect of over 65% in size; on activity change, negative = inhibition: series mostly up to about 50 µM
Sequence of Phospholipid hydroperoxide glutathione peroxidase GPX4 (Homo sapiens) (P36969 whole entry, looked up): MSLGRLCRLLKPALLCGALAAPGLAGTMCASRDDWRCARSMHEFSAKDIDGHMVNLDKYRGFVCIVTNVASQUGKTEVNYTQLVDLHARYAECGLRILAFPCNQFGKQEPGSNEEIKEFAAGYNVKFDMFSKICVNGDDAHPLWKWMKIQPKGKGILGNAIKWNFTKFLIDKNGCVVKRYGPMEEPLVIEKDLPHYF
Outline: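 qHTS, GR-coupled: GPX4 200 nM + cpd 30 min RT → GSH 1 mM, NADPH 0.5 mM, GR 100 nM → CHP 0.5 mM start; fluor 340/450 at t0 and t15 min; no-enzyme wells as control.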

[2] = molecular target: Luciferin 4-monooxygenase (Photinus pyralis) (UniProt P08659); experiment: Primary firefly luciferase (FLuc) qHTS assay for identification of artifact compounds. (AID 1845220); further: nearly all actives have a fitted effect of over 60% in size; further: potency means the concentration at half of the fitted maximal effect; on activity change, negative = inhibition: series mostly up to about 54 µM
Outline: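 qHTS, 15 min compound preincubation with substrate (10 uM luciferin, 10 uM ATP) at RT, then 10 nM FLuc; 5 min; luminescence; % inhibition vs no-enzyme/DMSO controls, 4-parameter Hill fit.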

[3] = Primary fluorescence-based thiol-reactive (MSTI) qHTS assay for identification of artifact compounds. (AID 1845221); further: nearly all actives have a fitted effect of over 65% in size; further: potency means the concentration at half of the fitted maximal effect;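 on activity change, negative = thiol reactive: series mostly up to about 54 µM; thiol-reactive compounds lower the probe fluorescence signal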
Outline: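 Probe: MSTI 4 uM, PBS pH 7.4, 2% DMSO. Incubation 1 h, RT, light-protected. Readout fluorescence 525/598 nm.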

[4] = tested on: Nanoluciferase (engineered Oplophorus gracilirostris luciferase); experiment: Primary Nanoluciferase (NLuc) qHTS assay for identification of artifact compounds. (AID 1845222); further: series mostly up to about 54 µM
Outline: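 Luminescence read-out of secreted NLuc in S16 cell conditioned medium (1:55); compounds tested with 15 min RT preincubation, then Nano-Glo substrate 1:100, 5 min. % inhibition vs no-enzyme and DMSO controls, 4-parameter Hill fit.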

[5] = Primary redox qHTS assay for identification of artifact compounds. (AID 1845223); further: potency means the concentration at half of the fitted maximal effect
Outline: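 Redox-cycling detection via DTT (250 uM final) oxidation coupled to Amplex Red (25 uM)/HRP (250 mU/mL) in HBSS. 15 min preincubation plus 30 min after DTT, room temperature. Ex/Em 525/598 nm; 4-parameter Hill fit against DMSO and 10 uM DA3003.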

In the case of O=C(O)c1cccc(S(=O)(=O)N2CCc3ccccc3C2)c1, the Potency [1] is reported as “inactive”, the Potency [2] is reported as “inactive” and the Potency [3] is reported as “inactive”. The Potency [4] was “inactive” and the Potency [5] was “inactive”.

With Cc1ccc(C(=O)Nc2noc3ccccc23)cc1 the Potency [1] was “inactive”, the Potency [2] was 0.0849 µM (active) and the Potency [3] was “inactive”. For the same molecule, the Potency [4] was “inactive” and the Potency [5] was “inactive”.

With COC(=O)c1c(C)cc(OC(=O)c2c(C)cc(OC)cc2OC)cc1O[C@@H]1O[C@H](CO)[C@@H](O)[C@H](O)[C@H]1O the Potency [1] was “inactive”, the Potency [2] was “inactive” and the Potency [3] was “inactive”. The Potency [4] was “inactive” and the Potency [5] was 2.92 µM (active).

With NC(=O)C(CCC(F)(F)F)N(Cc1ccc(-c2ncon2)cc1F)S(=O)(=O)c1ccc(Cl)cc1 (stereo not given) the Potency [1] was “inactive”, the Potency [2] was “inactive” and the Potency [3] was “inactive”. For the same molecule, the Potency [4] was “inactive” and the Potency [5] was “inactive”.

In the case of OC[C@H]1O[C@@H](OC(CCCCc2ccc(O)cc2)CCc2ccc(O)cc2)[C@H](O)[C@@H](O)[C@@H]1O (stereo not given in full), the Potency [1] is reported as “inactive”, the Potency [2] is reported as “inactive” and the Potency [3] is reported as “inactive”. The Potency [4] was “inactive” and the Potency [5] was “inactive”.

With N[C@H]1Cc2ccccc2N(O)C1=O the Potency [1] was “inactive”, the Potency [2] was “inactive” and the Potency [3] was “inactive”. The Potency [4] was “inactive” and the Potency [5] was “inactive”.

In the case of O=C(Nc1ccccc1-c1cn2c(CN3CCNCC3)csc2n1)c1ccc2ccccc2n1, the Potency [1] is reported as “inactive”, the Potency [2] is reported as “inactive” and the Potency [3] is reported as “inactive”. The Potency [4] was “inactive” and the Potency [5] was “inactive”.

With CC1(C)CCCC2(C)C1C(O)C=C(CO)C2(O)CO (stereo not given) the Potency [1] was “inactive”, the Potency [2] was “inactive” and the Potency [3] was “inactive”. The Potency [4] was “inactive” and the Potency [5] was “inactive”.

In the case of CC(C)CC1OC(=O)C2CCCN2C(=O)CCNC(=O)C(Cc2ccccc2)NC(=O)C(C(C)C)N(C)C(=O)C(C(C)C)N(C)C1=O (stereo not given) (cyclo([ξLac(3-iPr)][NMeV][NMeV]F[βAla]P); configuration not given here), the Potency [1] is reported as “inactive”, the Potency [2] is reported as “inactive” and the Potency [3] is reported as “inactive”. The Potency [4] was “inactive” and the Potency [5] was “inactive”.

With NC(=O)[C@H]1CCS[C@@H]2C[C@]3(CCCN3C(=O)Cc3ccc(NC(=O)COc4ccc(Cl)cc4Cl)cc3)C(=O)N12 the Potency [1] was “inactive”, the Potency [2] was “inactive” and the Potency [3] was “inactive”. The Potency [4] was “inactive” and the Potency [5] was “inactive”.

For C[C@@H]1CN(Cc2ccccc2)C[C@H]1c1nc2c(cnn2C2CCOCC2)c(=O)[nH]1, the Potency [1] was “inactive”, the Potency [2] was “inactive” and the Potency [3] was “inactive”. The Potency [4] was “inactive” and the Potency [5] was “inactive”.

For Cc1c[nH]c2nccc(Oc3c(F)cc(Nc4cc(Cl)nc(N)n4)cc3F)c12, the Potency [1] was “inactive”, the Potency [2] was “inactive” and the Potency [3] was “inactive”. For the same molecule, the Potency [4] was “inactive” and the Potency [5] was “inactive”.

For CCCOc1ccc(-c2nc(OC)c3ccccc3n2)cc1, the Potency [1] was “inactive”, the Potency [2] was “inactive” and the Potency [3] was “inactive”. For the same molecule, the Potency [4] was “inactive” and the Potency [5] was “inactive”.

For COc1cc(OC)c(/C=C/S(=O)(=O)Cc2ccc(OC)c(NCC(=O)O)c2)c(OC)c1, the Potency [1] was “inactive”, the Potency [2] was “inactive” and the Potency [3] was 3.36 µM (active). For the same molecule, the Potency [4] was “inactive” and the Potency [5] was “inactive”.

With Clc1cc2c(NC3CCCC3)nnc(-c3ccncc3)c2cc1Cl the Potency [1] was “inactive”, the Potency [2] was “inactive” and the Potency [3] was “inactive”. For the same molecule, the Potency [4] was “inactive” and the Potency [5] was “inactive”.

With O=C1NC2CCc3nc4ccccc4c(=O)n3C2=Nc2ccccc21 (stereo not given) the Potency [1] was “inactive”, the Potency [2] was “inactive” and the Potency [3] was “inactive”. For the same molecule, the Potency [4] was “inactive” and the Potency [5] was “inactive”.

In the case of CC(=O)/C=C/[C@H]1[C@](C)(O)[C@@H](O)[C@H](OC(C)=O)C2C(C)(C)CCC[C@@]21C (stereo not given in full), the Potency [1] is reported as “inactive”, the Potency [2] is reported as “inactive” and the Potency [3] is reported as “inactive”. The Potency [4] was “inactive” and the Potency [5] was “inactive”.

With C=C1CC[C@@H]2[C@@](C)(CO[C@@H]3O[C@H](CO)C(O)[C@H](O)C3O)[C@H](O)CC[C@@]2(C)[C@@H]1CC/C(C)=C/CO (stereo not given in full) the Potency [1] was “inactive”, the activity change, negative = inhibition [2] was -1.11% [at 11.6 µM] and the activity change, negative = thiol reactive [3] was 21.9% [at 11.5 µM]. It also gave an activity, negative = inhibition [4] of 2.18% [at 11.6 µM] and a redox activity (% of DA3003) [5] of 11.9% [at 11.5 µM].

For C[C@H](Nc1ncnc2nc[nH]c12)c1cc2ccc(F)cc2nc1-c1ccccn1, the Potency [1] was “inactive”, the Potency [2] was “inactive” and the Potency [3] was “inactive”. The Potency [4] was “inactive” and the Potency [5] was “inactive”.

For C/C1=C\[C@H]2OC(=O)[C@@H](C)[C@@H]2CC/C(C(=O)O)=C/CC1, the Potency [1] was “inactive”, the Potency [2] was “inactive” and the Potency [3] was 11.9 µM (active). For the same molecule, the Potency [4] was “inactive” and the Potency [5] was “inactive”.

In the case of CC(=O)N1CCc2ccc(O)c(OC3OC(COC4OCC(O)(CO)C4O)C(O)C(O)C3O)c2C1Cc1ccc(O)cc1 (stereo not given), the Potency [1] is reported as “inactive”, the Potency [2] is reported as “inactive” and the Potency [3] is reported as “inactive”. For the same molecule, the Potency [4] was “inactive” and the Potency [5] was “inactive”.

For COc1cc2c(cc1OC)N1C(=O)C[C@]34C=CCN5CC[C@@H]2[C@@H](CC3)[C@]514, the Potency [1] was “inactive”, the Potency [2] was “inactive” and the Potency [3] was “inactive”. For the same molecule, the Potency [4] was “inactive” and the Potency [5] was “inactive”.

In the case of CC(C)c1cc2c(c(O)c1O)[C@@]13CCCC(C)(C)[C@@H]1[C@H](OC3=O)C2=O, the Potency [1] is reported as “inactive”, the Potency [2] is reported as “inactive” and the Potency [3] is reported as 2.33 µM (active). For the same molecule, the Potency [4] was “inactive” and the Potency [5] was 16.5 µM (active).

In the case of CCC(=O)O[C@H]1C(C)(C)[C@H]([C@@H](O)C(=O)OC)[C@]2(C)C(=O)[C@@]1(O)[C@H]1O[C@]13C1CC(=O)O[C@@H](c4ccoc4)[C@]1(C)CCC32 (stereo not given in full), the Potency [1] is reported as “inactive”, the Potency [2] is reported as “inactive” and the Potency [3] is reported as “inactive”. For the same molecule, the Potency [4] was “inactive” and the Potency [5] was “inactive”.
